In PubChem BioAssay (NCI):
This is part of a sample that, as a whole, favours compounds with a hit. Of some 83,000 tested, about 20% had one in any assay.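 For each line, cells grew in 96-well plates with the test compound present at a single concentration for 48 hours.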 Active and inactive are the calls of the source. The calls were made as follows: active = growth percent below 10; inactive = the rest.

Columns and labels:
Assay in all cases: NCI-60 one-dose screen, 48 h (100 = growth as untreated, 0 = no growth, -100 = all killed)
Settings in all cases: 10 µM unless noted
SR leukemia = test system: SR leukemia
RPMI-8226 leukemia = test system: RPMI-8226 leukemia
OVCAR-8 ovarian = test system: OVCAR-8 ovarian
OVCAR-5 ovarian = test system: OVCAR-5 ovarian
OVCAR-4 ovarian = test system: OVCAR-4 ovarian
SK-OV-3 ovarian = test system: SK-OV-3 ovarian
IGROV1 ovarian = test system: IGROV1 ovarian
OVCAR-3 ovarian = test system: OVCAR-3 ovarian
HS 578T breast = test system: HS 578T breast
NCI/ADR-RES ovarian = test system: NCI/ADR-RES ovarian
T-47D breast = test system: T-47D breast
BT-549 breast = test system: BT-549 breast
MDA-MB-435 melanoma = test system: MDA-MB-435 melanoma
SW-620 colon = test system: SW-620 colon
MCF7 breast = test system: MCF7 breast
HCT-116 colon = test system: HCT-116 colon
HCC-2998 colon = test system: HCC-2998 colon
KM12 colon = test system: KM12 colon

SMILES	growth (SR leukemia)	growth (RPMI-8226 leukemia)	growth (OVCAR-8 ovarian)	growth (OVCAR-5 ovarian)	growth (OVCAR-4 ovarian)	growth (SK-OV-3 ovarian)	growth (IGROV1 ovarian)	growth (OVCAR-3 ovarian)	growth (HS 578T breast)	growth (NCI/ADR-RES ovarian)	growth (T-47D breast)	growth (BT-549 breast)	growth (MDA-MB-435 melanoma)	growth (SW-620 colon)	growth (MCF7 breast)	growth (HCT-116 colon)	growth (HCC-2998 colon)	growth (KM12 colon)
CCNCCCn1c2c(c3ccc(Cl)cc3c1=O)C(=O)c1cc(OC)cnc1-2	-63.6% (active)	-48.8% (active)	-30.7% (active)	-11.9% (active)	52.2% (inactive)	-11% (active)	44.7% (inactive)	39.1% (inactive)	58.8% (inactive)	35.5% (inactive)	16.6% (inactive)	39.8% (inactive)	68.1% (inactive)	-64.5% (active)	-64.9% (active)	-95.8% (active)	68% (inactive)	32.8% (inactive)
COc1cnc2c(c1)C(=O)c1c-2n(CCCN2CCNCC2)c(=O)c2cc(Cl)ccc12	-48.7% (active)	-64.9% (active)	-58.9% (active)	-96.1% (active)	53.4% (inactive)	14.5% (inactive)	51.4% (inactive)	-90.5% (active)	66.3% (inactive)	48.1% (inactive)	58.8% (inactive)	45.7% (inactive)	0.312% (active)	-84.5% (active)	-74.9% (active)	-100% (active)	54.4% (inactive)	11.8% (inactive)
COc1ccc(NC(=O)Cn2c(=O)sc3c(-c4ccc(Cl)cc4)cc(-c4ccc(Cl)cc4)nc32)cc1	63.3% (inactive)	116% (inactive)	107% (inactive)	111% (inactive)	98.3% (inactive)	102% (inactive)	92.3% (inactive)	115% (inactive)	108% (inactive)	89.2% (inactive)	79.9% (inactive)	87.6% (inactive)	102% (inactive)	99.6% (inactive)	89.2% (inactive)	88.1% (inactive)	104% (inactive)	99.7% (inactive)
COC(=O)[C@@H](Cc1c[nH]c2ccccc12)NC(=O)/C=C/c1ccccc1	18.4% (inactive)	14.3% (inactive)	25.2% (inactive)	36% (inactive)	63.1% (inactive)	2.1% (active)	29.1% (inactive)	-5.22% (active)	-13% (active)	4.17% (active)	32.2% (inactive)	-0.499% (active)	-84.3% (active)	27.5% (inactive)	19.6% (inactive)	16.8% (inactive)	66% (inactive)	27.3% (inactive)
CC(=O)Nc1c(Br)cc2c(c1Br)Cc1cc(Br)ccc1-2	54.4% (inactive)	83% (inactive)	68.7% (inactive)	108% (inactive)	9.85% (active)	85.7% (inactive)	45% (inactive)	87% (inactive)	-7.93% (active)	76.1% (inactive)	38.9% (inactive)	77.3% (inactive)	69.3% (inactive)	41.7% (inactive)	59.9% (inactive)	46.6% (inactive)	102% (inactive)	59.6% (inactive)
COc1ccc(CNc2c3ccccc3nc3ccc(OC)cc23)cc1	-15.5% (active)	-47.7% (active)	25.4% (inactive)	30.7% (inactive)	18.4% (inactive)	47.2% (inactive)	11.2% (inactive)	40.4% (inactive)	25.9% (inactive)	16.2% (inactive)	34.2% (inactive)	43% (inactive)	19% (inactive)	15.8% (inactive)	-29.8% (active)	12.7% (inactive)	-57.6% (active)	27.6% (inactive)
CCN1C(=O)/C(=C/N2N=C(c3ccc(Cl)cc3)CC2c2ccc(OC)cc2)SC1=S (stereo not drawn)	84.2% (inactive)	101% (inactive)	93.1% (inactive)	101% (inactive)	84.4% (inactive)	87.4% (inactive)	84.3% (inactive)	104% (inactive)	95.2% (inactive)	96.8% (inactive)	70.1% (inactive)	85.1% (inactive)	97.1% (inactive)	97.6% (inactive)	82.4% (inactive)	85.8% (inactive)	97.7% (inactive)	97.6% (inactive)
O=C(/C=C/c1ccccc1)c1c[nH]c2ccccc2c1=O	10.8% (inactive)	-15.9% (active)	-13.3% (active)	3.5% (active)	42.1% (inactive)	11.6% (inactive)	-11.5% (active)	-60.9% (active)	-18.8% (active)	0.29% (active)	17.3% (inactive)	-4.65% (active)	-18.4% (active)	-6.91% (active)	10.6% (inactive)	0.346% (active)	51.3% (inactive)	1.5% (active)
CCN(CC)CC(=O)Nc1c(C)cc(C(=O)NN)cc1C	88.7% (inactive)	120% (inactive)	107% (inactive)	103% (inactive)	99.4% (inactive)	98.7% (inactive)	88.9% (inactive)	100% (inactive)	91.1% (inactive)	98.5% (inactive)	90.8% (inactive)	117% (inactive)	101% (inactive)	101% (inactive)	98.3% (inactive)	102% (inactive)	107% (inactive)	98.9% (inactive)
CCOC(=O)C1=C(C)NC(=S)NC1c1ccccc1 (stereo not drawn)	94.3% (inactive)	112% (inactive)	103% (inactive)	101% (inactive)	98.5% (inactive)	114% (inactive)	97.4% (inactive)	110% (inactive)	98.9% (inactive)	109% (inactive)	96.2% (inactive)	110% (inactive)	102% (inactive)	97.3% (inactive)	99.7% (inactive)	103% (inactive)	110% (inactive)	101% (inactive)
CC(C)(C)c1ccc(C(=O)Nc2sc3cc(O)ccc3c2C(N)=O)cc1	33.7% (inactive)	5.05% (active)	81.2% (inactive)	99.3% (inactive)	72.1% (inactive)	115% (inactive)	57.9% (inactive)	90.8% (inactive)	96.1% (inactive)	71.7% (inactive)	61.5% (inactive)	85.4% (inactive)	83.9% (inactive)	53.6% (inactive)	44% (inactive)	74% (inactive)	88.2% (inactive)	34.6% (inactive)
Cn1c(-c2ccccc2)cc(=O)n1-c1ccccc1	101% (inactive)	96.5% (inactive)	107% (inactive)	104% (inactive)	103% (inactive)	110% (inactive)	114% (inactive)	124% (inactive)	115% (inactive)	112% (inactive)	102% (inactive)	110% (inactive)	98.4% (inactive)	117% (inactive)	93.6% (inactive)	100% (inactive)	100% (inactive)	103% (inactive)
COc1ccc(-c2ccc(-c3ccc(C(=N)N)s3)s2)cc1	-40.6% (active)	-57.5% (active)	-66.9% (active)	-92.6% (active)	-56.4% (active)	-88.9% (active)	-57.2% (active)	-80.8% (active)	-56.8% (active)	-61.7% (active)	-64% (active)	-81.3% (active)	-78.1% (active)	-69.1% (active)	-50.1% (active)	-47.8% (active)	-81% (active)	-86.8% (active)
C/C(=N\NC(=O)CSc1nc2ccccc2c(=O)n1CCc1ccc(S(N)(=O)=O)cc1)c1ccc(Br)cc1	51.1% (inactive)	49.7% (inactive)	34.6% (inactive)	111% (inactive)	71.3% (inactive)	96.4% (inactive)	100% (inactive)	128% (inactive)	90.8% (inactive)	79.1% (inactive)	91.9% (inactive)	93.9% (inactive)	78.3% (inactive)	77.3% (inactive)	80.5% (inactive)	41.2% (inactive)	90.7% (inactive)	74.1% (inactive)
CC(C)CC(=O)C(CCc1ccccn1)C(C)C (stereo not drawn)	108% (inactive)	95.8% (inactive)	105% (inactive)	105% (inactive)	111% (inactive)	120% (inactive)	114% (inactive)	118% (inactive)	97.8% (inactive)	102% (inactive)	96.3% (inactive)	108% (inactive)	104% (inactive)	104% (inactive)	104% (inactive)	105% (inactive)	106% (inactive)	113% (inactive)
Cc1ccsc1C(=O)CC(=O)C(F)(F)C(F)(F)C(F)(F)F	108% (inactive)	101% (inactive)	102% (inactive)	97.4% (inactive)	98.6% (inactive)	103% (inactive)	114% (inactive)	110% (inactive)	110% (inactive)	107% (inactive)	101% (inactive)	125% (inactive)	105% (inactive)	103% (inactive)	96.6% (inactive)	109% (inactive)	111% (inactive)	107% (inactive)
COc1ccc(-c2cc(C(=O)Nc3ccc(C)cc3)nc3[nH]c(=O)sc23)cc1	76.8% (inactive)	47.2% (inactive)	77.1% (inactive)	100% (inactive)	71.7% (inactive)	68.4% (inactive)	70.3% (inactive)	80.1% (inactive)	74.1% (inactive)	78.3% (inactive)	58.7% (inactive)	75.9% (inactive)	65.5% (inactive)	77.2% (inactive)	71.6% (inactive)	66.2% (inactive)	76.7% (inactive)	67.4% (inactive)
CNC(=O)c1c(NC(=O)c2ccc(C(C)C)cc2)sc2c1CCC(=O)C2	2.8% (active)	-26.2% (active)	11% (inactive)	-45.9% (active)	-74.3% (active)	-3.87% (active)	-52.7% (active)	-10.8% (active)	19.1% (inactive)	-7.01% (active)	-36.6% (active)	-11.2% (active)	9.66% (active)	-35.5% (active)	0.569% (active)	-31.2% (active)	-55.3% (active)	-17.9% (active)
CC1CCN(CCCCCOc2ccc3oc4ccc(Cl)cc4c(=O)c3c2)CC1	14.9% (inactive)	35.4% (inactive)	59.7% (inactive)	72.9% (inactive)	77.3% (inactive)	84.3% (inactive)	70.4% (inactive)	74.6% (inactive)	86.5% (inactive)	71.6% (inactive)	63.4% (inactive)	76.2% (inactive)	21.4% (inactive)	46.7% (inactive)	59.8% (inactive)	23.9% (inactive)	78.4% (inactive)	62.3% (inactive)
NC(CCC(=O)NC(CS)C(=O)NCC(=O)O)C(=O)O (stereo not drawn)	97.3% (inactive)	74.2% (inactive)	98.7% (inactive)	97.6% (inactive)	108% (inactive)	116% (inactive)	98.1% (inactive)	110% (inactive)	107% (inactive)	107% (inactive)	107% (inactive)	119% (inactive)	106% (inactive)	103% (inactive)	103% (inactive)	114% (inactive)	60% (inactive)	108% (inactive)
CCN1C(=O)C(C)C=C(C)C=C1C (stereo not drawn)	110% (inactive)	115% (inactive)	102% (inactive)	106% (inactive)	119% (inactive)	106% (inactive)	106% (inactive)	92.6% (inactive)	102% (inactive)	119% (inactive)	102% (inactive)	124% (inactive)	114% (inactive)	114% (inactive)	106% (inactive)	112% (inactive)	103% (inactive)	100% (inactive)
